In the library only some 1.3% were active in any assay of this set; here they are far more common.
HTR5A inv ctr: inverse agonist of human HTR5A in OPRM1-OPRD1 counter-screen; P47898; HTR5A cell line, luminescence, inverse agonism; inhibition, % at 9.3 µM; hit rate 0.083% among 340,000; in the data active means inhibition mostly above about 23%, no sharp cut-off; inactive means mostly below about 18%;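 further: 0% = cells with DMSO and 100% = no-cell wells with DMSO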
PvdQ acylase: blocks Pseudomonas aeruginosa PvdQ acylase activity; purified PvdQ acylase, fluorescence plate reader; inhibition, % at 10 µM; hit rate 0.063% among 340,000; in the data active means inhibition above about 30%, passing the limit was not always enough;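 further: 0% = vehicle neutral wells and 100% = reference inhibitor wells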
MOR-DOR inv ag: inverse agonist of human OPRM1-OPRD1 heterodimerization. cell-based MOR-DOR heterodimer luminescence, inverse agonism. P35372+P41143. inhibition, % at 9.3 µM. hit rate 0.21% among 340,000; in the data active means inhibition above about 22%, passing the limit was not always enough;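 further: 0% = cells with DMSO and 100% = wells without cells with DMSO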
Target sequence (P35372 whole entry, looked up): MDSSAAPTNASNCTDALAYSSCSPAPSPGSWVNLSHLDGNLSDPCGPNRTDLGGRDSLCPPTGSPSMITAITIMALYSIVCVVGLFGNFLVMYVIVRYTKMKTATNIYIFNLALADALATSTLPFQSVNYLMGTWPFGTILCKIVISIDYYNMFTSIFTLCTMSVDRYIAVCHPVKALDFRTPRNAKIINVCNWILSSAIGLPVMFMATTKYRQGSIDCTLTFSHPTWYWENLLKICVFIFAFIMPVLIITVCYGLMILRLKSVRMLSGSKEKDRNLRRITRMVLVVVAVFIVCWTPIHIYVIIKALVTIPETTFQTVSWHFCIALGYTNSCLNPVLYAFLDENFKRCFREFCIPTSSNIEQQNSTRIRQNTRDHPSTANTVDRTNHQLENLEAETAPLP
Target sequence (P41143 whole entry, looked up): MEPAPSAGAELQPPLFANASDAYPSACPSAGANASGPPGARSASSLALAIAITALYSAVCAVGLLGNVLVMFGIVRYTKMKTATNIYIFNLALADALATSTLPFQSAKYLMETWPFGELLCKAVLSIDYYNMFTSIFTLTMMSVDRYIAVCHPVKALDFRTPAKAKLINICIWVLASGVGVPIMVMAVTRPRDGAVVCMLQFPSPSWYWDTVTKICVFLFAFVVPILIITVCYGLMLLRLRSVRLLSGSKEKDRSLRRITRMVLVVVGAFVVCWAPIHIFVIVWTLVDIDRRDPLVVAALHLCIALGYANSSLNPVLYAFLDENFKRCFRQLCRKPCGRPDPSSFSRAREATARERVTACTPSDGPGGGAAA
CR mimetic SO: lowers age-related superoxide in aged yeast cells; superoxide response (% of plate mean), % at 10 µM; AID 2690; hit rate 0.18% among 330,000; S. cerevisiae aged cells, superoxide DHE fluorescence; active compounds read low;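 active means superoxide response under a set limit, about three screen SD below normal, cut at about 65% in these data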;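 further: yeast aged for seven days with compound at 30 °C before DHE staining; 100% = average MFI of all compound-treated wells on the plate with controls excluded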
HTR5A ag ctr: counter-screen for OPRM1-OPRD1 agonists: human HTR5A agonism; activation, % at 9.3 µM; P47898; HTR5A agonist assay, luminescence, cell-based; AID 504692; hit rate 0.61% among 340,000; in the data active means activation mostly above about 9.5%, no sharp cut-off; inactive means mostly below about 7.6%;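 further: 0% = cells with vehicle only and 100% = reference agonist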
MOR-DOR ag-1: OPRM1-OPRD1 heterodimerization agonism; P35372+P41143; cells, luminescence; hit rate 0.3% among 340,000; activation, % at 9.3 µM;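 further: 0% = vehicle-treated cells and 100% = reference agonist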
MOR-DOR ag-2: promotes OPRM1-OPRD1 heterodimerization in HTR5A counter-screen | shares compounds with HTR5A ag ctr | U2OS counter-screen cells, complementation luminescence, 3 h | activation, % at 9.3 µM | hit rate 13% among 800
HTR5A ag conf: HTR5A (human) agonism, confirmation. activation, % at 9.3 µM. shares compounds with HTR5A ag ctr. hit rate 17% among 800. HTR5A agonist cell assay, luminescence; in the data active means activation above about 17%;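 further: 0% = cells with vehicle only and 100% = full reference agonist response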
* marks the source's active call; other numbers are inactive results; . = not tested or not shown. Unless noted, no stated cut-off is given here; in the data, active means activation above about 18%; inactive means the rest.

SMILES	HTR5A inv ctr	PvdQ acylase	MOR-DOR inv ag	CR mimetic SO	HTR5A ag ctr	MOR-DOR ag-1	MOR-DOR ag-2	HTR5A ag conf
O=C(NCc1ccc2c(c1)OCO2)c1cnc2n(c1=O)CCS2	-53	7	5	101	19*	-1	0	0
CCn1c(N2CCN(C(=S)NC)CC2)nc2ccccc21	-24	29	7	89	24*	-1	2	2
Cc1cc(-n2c(SCC(=O)Nc3ccc(Br)cc3)nc3n[nH]c(C)c3c2=N)ccc1Cl	-30	-5	-35	102	3	6	.	.
O=C(NCc1cccc(Cl)c1)c1ccc(N2CC3CC(C2)c2cccc(=O)n2C3)c(NC(=O)c2cccnc2)c1 (stereo unspecified)	3	-11	4	104	3	-1	.	.
CN1CCc2c(sc(NC(=O)C3COc4ccccc4O3)c2C(N)=O)C1 (stereo unspecified)	-69	6	11	107	17*	-2	0	52*
COc1ccc(S(=O)(=O)N2CCN(Cc3cc(=O)n4ccccc4n3)CC2)cc1	-40	-9	-4	97	16*	1	1	-2
CC(Oc1cccc(F)c1)C(=O)Nc1ccc(N2CCOCC2)cc1 (stereo unspecified)	-48	-5	1	89	17*	0	1	0
O=C(O)C1CCCCC1C(=O)NCCc1c[nH]c2ccccc12 (stereo unspecified)	-213	-9	8	93	45*	-2	3	7
COc1ccc(NC(=O)CCCn2c(=S)[nH]c3ccccc3c2=O)cc1	-19	-6	21	97	7	-4	.	.
Cc1cnc(NC(=O)Nc2ccc(OCc3ccccc3)cc2)c(Br)c1	8	-8	10	87	-2	-2	.	.
O=C(CN1CCN(CC(=O)c2ccccc2)CC1)c1ccccc1	20	11	4	.	-5	-1	.	.
COc1ccc(/C=N/NC(=O)c2ccc(COc3ccccc3Cl)o2)c(OC)c1C	-38	-3	-62	98	22*	12	8	15
COc1ccc(OC)c(-c2csc(NC(=O)Cn3[nH]c(=O)c4ccccc4c3=O)n2)c1	-80	-15	-11	98	31*	2	3	6
COC(=O)c1ccc(NC(=O)Cc2ccccc2)cc1	-11	-14	-13	101	4	2	.	.
Cc1oc2ccc(O)cc2c1C(=O)c1ccc([N+](=O)[O-])cc1	-30	-4	-23	93	3	4	.	.
CSc1cc(-c2ccc(Cl)cc2)[nH]c(=O)c1C#N	15	-10	4	96	17*	-1	0	-2
Cc1ccc(CCNC(=O)C2CCC(=O)N(CC3CCCCC3)C2)cc1 (stereo unspecified)	6	-6	-4	106	-2	1	.	.
COc1nc(-c2ccccc2)ccc1-c1noc(-c2ccccc2)n1	-15	-14	2	98	3	0	.	.
Cc1ccc(C(=O)c2c3ccc([N+](=O)[O-])cc3[n+]([O-])n2CCCC(N)=O)cc1	-43	2	-28	84	17*	5	-1	0
O=C1CC(c2ccccc2)Sc2ccccc2N1 (stereo unspecified)	-47	0	12	116	17*	-3	2	3
Cc1ccc(-n2ncc3c(NCc4ccc5c(c4)OCO5)ncnc32)c(C)c1	-10	-1	-7	99	15*	1	1	3
O=C(NCCc1c[nH]c2ccccc12)C(=O)NCC(c1cccnc1)N1CCN(c2ccccc2)CC1 (stereo unspecified)	-137	-11	-6	112	23*	1	2	40*
COc1ccc(OC)c(NC(=S)N(CCc2c(C)[nH]c3ccc(C)cc23)Cc2cccs2)c1	-68	-18	-20	101	24*	4	-1	-2
Cc1cccc(-n2ccnc2CN2CCN(C(C)C)C(CCO)C2)c1 (stereo unspecified)	-6	-19	-12	80	2	2	.	.
Cc1ccccc1C(=O)c1cccn1CC(=O)NCc1ccc2c(c1)OCO2	-44	-9	-7	111	17*	1	3	24*
SMILES	HTR5A inv ctr	PvdQ acylase	MOR-DOR inv ag	CR mimetic SO	HTR5A ag ctr	MOR-DOR ag-1	MOR-DOR ag-2	HTR5A ag conf
Cc1cc(C)c2cc(C(=O)N3CCN(c4ncccc4C(F)(F)F)CC3)[nH]c2c1	-8	1	-21	107	2	4	.	.
CCOc1ccc(C(=O)N2CCCC2)cc1	15	8	15	105	-6	-3	.	.
Cc1ccc(NC(=O)CN(C)C(=O)COc2cccc3ccc(C)nc23)cc1	-11	-14	5	97	3	-1	.	.
COc1ccc(OC)c(-c2csc(NC(=O)Cc3ccc(F)cc3)n2)c1	-7	-9	-40	101	8	5	.	.
Cc1nn(-c2ccccc2)c(Cl)c1C(=O)NCCN(C)C	-6	-3	-4	90	15*	1	0	1
COc1ccc(NC(=O)CSc2nnc(-c3ccccc3)n2N)cc1	8	9	12	104	-2	-2	.	.
O[C@@H]1C2CCCC1[C@]1(O)CCCCC1C2 (stereo partly specified)	-47	7	16	101	19*	-4	1	2
COc1cccc2sc(N(CCCN(C)C)C(=O)c3ccc(S(=O)(=O)N4CCc5ccccc5C4)cc3)nc12	-34	9	-7	92	13	2	.	.
O=C(COC(=O)c1c2c(nc3ccccc13)/C(=C\c1cccs1)CCC2)Nc1ccccc1	7	0	-12	102	-3	2	.	.
CCN1C(=O)[C@H]2[C@H]3CN=C(SCC4CC4)N3[C@@](CC)(C(=O)OC)[C@H]2C1=O	0	9	8	99	0	-1	.	.
COc1ccc(NC(=O)O/N=C2/CCCc3ccc(OC)cc32)cc1	-69	1	12	105	19*	-2	2	28*
CC(=O)N1CCc2c(sc(NC(=O)C3COc4ccccc4O3)c2C(N)=O)C1 (stereo unspecified)	-138	1	5	99	38*	-1	0	49*
COc1ccc2c(c1)/C(=N/OC(=O)c1cccs1)CCC2	-117	-6	-26	113	22*	4	3	31*
Cc1ccccc1CNC(=O)C1CCN(c2nnc(N3CCCC3=O)s2)CC1	10	2	5	95	0	-1	.	.
COc1cccc(CNC(=O)c2ccc(C)c(NC3=NC4CS(=O)(=O)CC4S3)c2)c1 (stereo unspecified)	-12	16	19	77	-5	-4	.	.
CCn1c2ccccc2c2cc(NC(=O)CSc3nnc(-c4ccc(OC)cc4)n3N)ccc21	-49	-6	-73	94	19*	14	8	6
COC(=O)c1cc(NS(=O)(=O)c2ccc(N3CCOCC3)c(N)c2)cc(C(=O)OC)c1	-52	0	-22	96	15*	4	5	-12

Screens from PubChem BioAssay.
